A structure can be active in one record and inactive in another. Active and inactive are the calls of the source. The calls were made as follows: active = hit-call score of the fitted dose curve at least 0.9, where 1 is the maximum; inactive = score below 0.9.
system: not listed separately; assay: ATG_PBREM_CIS: Attagene CIS-FACTORIAL HepG2 Assay for human Phenobarbital-responsive Enhancer Module (PBREM) (AID 2282955); settings: HepG2 PBREM cis-reporter, Attagene multiplexed transcription; actives raise or lower the signal
Outline: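 Transfected liver-derived HepG2 cells exposed 24 h; PBREM reporter transcript quantified via RT-PCR and capillary electrophoresis, with activity in either direction referenced to DMSO.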

Compound | AC50 | outcome
COc1cc(-c2ccc(N)c(OC)c2)ccc1N | 29.2 µM (active) | inactive
CC(=O)C=C(C)C | – | inactive
CCC(=O)c1ccccc1 | – | inactive
CN(C)N=O | – | inactive
CCc1ccccc1N | – | inactive
BrCCBr | – | inactive
C[C@]12CC[C@H](O)CC1=CC[C@@H]1[C@@H]2CC[C@]2(C)C(=O)CC[C@@H]12 | – | inactive
Nc1cccc2ccccc12 | – | inactive
O=Cc1cccc(Oc2ccccc2)c1 | – | inactive
O=CC=O | – | inactive
C[C@H]1O[C@@H](O[C@H]2[C@@H](O)C[C@H](O[C@H]3[C@@H](O)C[C@H](O[C@H]4CC[C@@]5(C)[C@H](CC[C@@H]6[C@@H]5CC[C@]5(C)[C@@H](C7=CC(=O)OC7)CC[C@]65O)C4)O[C@@H]3C)O[C@@H]2C)C[C@H](O)[C@@H]1O | – | inactive
O=C/C=C/c1ccccc1 | – | inactive
Clc1ccc(C2(Cn3cncn3)CC(Br)CO2)c(Cl)c1 (configuration not stated) | 6.34 µM (active) | –
Clc1ccc(COC(Cn2ccnc2)c2ccc(Cl)cc2Cl)cc1 (configuration not stated) | – | inactive
CCCCCCCCC(=O)NCc1ccc(O)c(OC)c1 | – | inactive
Oc1ccc(-c2ccccc2)cc1 | 176 µM (active) | –
CC(=O)[O][Hg][c]1ccccc1 | – | inactive
O=C(O)C(Cl)(Cl)Cl | – | inactive
CC(C)(c1ccccc1)c1ccc(O)c(C(C)(C)c2ccccc2)c1 | 0.42 µM (active) | –
CCCCCCCCc1ccc(O)cc1 | – | inactive
C[C@H]1CCCC(=O)CCC/C=C/c2cc(O)cc(O)c2C(=O)O1 | 5.35 µM (active) | –
O=C(O)C(F)(F)C(F)(F)C(F)(F)C(F)(F)C(F)(F)C(F)(F)C(F)(F)C(F)(F)C(F)(F)C(F)(F)F | 70.8 µM (active) | inactive
Cc1ccc2ccccc2c1C | – | inactive
O=S(=O)(c1ccc(Cl)cc1)c1ccc(Cl)cc1 | – | inactive
CC(C)(C)c1cc(O)ccc1O | – | inactive
COC(=O)Cc1ccccc1 | – | inactive
COC(=O)c1sccc1S(=O)(=O)NC(=O)Nc1nc(C)nc(OC)n1 | – | inactive
O=C(O)C(F)(F)C(F)(F)C(F)(F)C(F)(F)C(F)(F)C(F)(F)F | – | inactive

target: Paired box protein Pax-6 (Homo sapiens) (UniProt P26367); assay: ATG_Pax6_CIS: Attagene CIS-FACTORIAL HepG2 Assay for human Paired Box 6 (PAX6) (AID 2282956); settings: HepG2 CIS-FACTORIAL PAX6 reporter transcription, RNA readout; actives raise or lower the signal
Outline: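 HepG2 cells transiently transfected with multiplexed cis-promoter reporter units (endogenous TF activity) were dosed for 24 h. Reporter mRNA was quantified by RT-PCR, 6-FAM labeling, HpaI digestion and capillary electrophoresis; bidirectional fitting versus DMSO baseline.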

Paired box protein Pax-6 (Homo sapiens), sequence (P26367 whole entry, looked up): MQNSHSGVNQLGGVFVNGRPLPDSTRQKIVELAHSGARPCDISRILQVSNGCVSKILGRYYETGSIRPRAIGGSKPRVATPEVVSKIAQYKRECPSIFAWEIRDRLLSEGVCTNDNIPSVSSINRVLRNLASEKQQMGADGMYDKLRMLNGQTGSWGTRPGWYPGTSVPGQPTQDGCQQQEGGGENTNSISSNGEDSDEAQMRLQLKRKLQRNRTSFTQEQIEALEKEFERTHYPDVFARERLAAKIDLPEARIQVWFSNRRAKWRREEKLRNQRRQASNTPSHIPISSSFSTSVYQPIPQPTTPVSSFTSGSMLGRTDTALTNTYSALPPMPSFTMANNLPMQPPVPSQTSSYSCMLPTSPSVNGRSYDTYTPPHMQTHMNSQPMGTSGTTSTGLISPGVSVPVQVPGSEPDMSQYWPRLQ

Compound | AC50 | outcome
COc1cc(-c2ccc(N)c(OC)c2)ccc1N | 19.9 µM (active) | inactive
CCSC(C)CC1CC(=O)C(C(CC)=NOC/C=C/Cl)=C(O)C1 (configuration not stated) | – | inactive
CC(=O)C=C(C)C | – | inactive
CCC(=O)c1ccccc1 | – | inactive
CN(C)N=O | – | inactive
CCc1ccccc1N | – | inactive
BrCCBr | – | inactive
C[C@]12CC[C@H](O)CC1=CC[C@@H]1[C@@H]2CC[C@]2(C)C(=O)CC[C@@H]12 | – | inactive
Nc1cccc2ccccc12 | – | inactive
O=Cc1cccc(Oc2ccccc2)c1 | – | inactive
O=CC=O | – | inactive
CCC[CH2][Sn]([CH2]CCC)([CH2]CCC)[O]C(=O)c1ccccc1 | – | inactive
O=[N+]([O-])c1ccc2c3c(cccc13)CC2 | – | inactive
C[C@H]1O[C@@H](O[C@H]2[C@@H](O)C[C@H](O[C@H]3[C@@H](O)C[C@H](O[C@H]4CC[C@@]5(C)[C@H](CC[C@@H]6[C@@H]5CC[C@]5(C)[C@@H](C7=CC(=O)OC7)CC[C@]65O)C4)O[C@@H]3C)O[C@@H]2C)C[C@H](O)[C@@H]1O | – | inactive
O=C/C=C/c1ccccc1 | – | inactive
Clc1ccc(C2(Cn3cncn3)CC(Br)CO2)c(Cl)c1 (configuration not stated) | – | inactive
Clc1ccc(COC(Cn2ccnc2)c2ccc(Cl)cc2Cl)cc1 (configuration not stated) | – | inactive
CCCCCCCCC(=O)NCc1ccc(O)c(OC)c1 | – | inactive
Nc1ccc(-c2ccc(N)c(Cl)c2)cc1Cl | – | inactive
CCC1(c2ccc(N)cc2)CCC(=O)NC1=O (configuration not stated) | – | inactive
Oc1ccc(-c2ccccc2)cc1 | 100 µM (active) | –
CCCCCCCCCl | – | inactive
CC(=O)[O][Hg][c]1ccccc1 | – | inactive
O=C(O)C(Cl)(Cl)Cl | – | inactive
CC(C)(c1ccccc1)c1ccc(O)c(C(C)(C)c2ccccc2)c1 | 12.7 µM (active) | –
COC[C@H](C)N(C(=O)CCl)c1c(C)csc1C | – | inactive
CC(=[OH+])/C=C(/C)[O-].CC(=[OH+])/C=C(/C)[O-].CC(=[OH+])/C=C(/C)[O-].[Fe] | – | inactive
CCCCCCCCc1ccc(O)cc1 | – | inactive
C[C@H]1CCCC(=O)CCC/C=C/c2cc(O)cc(O)c2C(=O)O1 | – | inactive
O=C(O)C(F)(F)C(F)(F)C(F)(F)C(F)(F)C(F)(F)C(F)(F)C(F)(F)C(F)(F)C(F)(F)C(F)(F)F | 30.8 µM (active) | inactive
